# Experimental data published in PubChem BioAssay (Tox21).
# Values joined by “and” are separate entries in the source; they are usually repeats but may differ in a detail not shown here. Equal values may be shown once. The source holds several records for some structures; these can differ, active in one and inactive in another. Active and inactive are the calls of the source. A call without a number means that no potency is given here. Unless noted, the call rests on the fitted dose curve; in most records, active means well fitted curve in the direction sought with a large enough effect in the repeat runs; inconclusive means weak or mixed curves; inactive means no such curve, though single readings can be large; an effect the other way counts as inactive or inconclusive.
# Columns and labels:
# [1] = qHTS assay to identify small molecule antagonists of the glucocorticoid receptor (GR) signaling pathway - cell viability counter screen (AID 720693); further: nearly all actives have a fitted effect of over 55% in size
# [2] = qHTS assay for identifying genotoxic compounds that show differential cytotoxicity against isogenic chicken DT40 cell lines with known DNA damage response pathways - Rev3 mutant cell line (AID 743014); further: nearly all actives have a fitted effect of over 55% in size; further: potency means the concentration at half of the fitted maximal effect
# [3] = qHTS assay for identifying genotoxic compounds that show differential cytotoxicity against isogenic chicken DT40 cell lines with known DNA damage response pathways - Rad54/Ku70 mutant cell line (AID 743015); further: nearly all actives have a fitted effect of over 60% in size; further: potency means the concentration at half of the fitted maximal effect
# [4] = qHTS assay to identify small molecule antagonists of the androgen receptor (AR) signaling pathway - cell viability counter screen (AID 743033; further: nearly all actives have a fitted effect of over 45% in size)
# [5] = biological target: Androgen receptor (Homo sapiens) (UniProt P10275); experiment: qHTS assay to identify small molecule antagonists of the androgen receptor (AR) signaling pathway (AID 743035; active means well fitted inhibition curve with a large enough effect in the signal ratio in the repeat runs, not every such curve was filed as active; inconclusive means weak or mixed curves, or effect the other way; inactive means no such curve, though single readings can be large or run the other way; the % refers to the signal ratio)
# Sequence of Androgen receptor (Homo sapiens) (P10275 whole entry, looked up): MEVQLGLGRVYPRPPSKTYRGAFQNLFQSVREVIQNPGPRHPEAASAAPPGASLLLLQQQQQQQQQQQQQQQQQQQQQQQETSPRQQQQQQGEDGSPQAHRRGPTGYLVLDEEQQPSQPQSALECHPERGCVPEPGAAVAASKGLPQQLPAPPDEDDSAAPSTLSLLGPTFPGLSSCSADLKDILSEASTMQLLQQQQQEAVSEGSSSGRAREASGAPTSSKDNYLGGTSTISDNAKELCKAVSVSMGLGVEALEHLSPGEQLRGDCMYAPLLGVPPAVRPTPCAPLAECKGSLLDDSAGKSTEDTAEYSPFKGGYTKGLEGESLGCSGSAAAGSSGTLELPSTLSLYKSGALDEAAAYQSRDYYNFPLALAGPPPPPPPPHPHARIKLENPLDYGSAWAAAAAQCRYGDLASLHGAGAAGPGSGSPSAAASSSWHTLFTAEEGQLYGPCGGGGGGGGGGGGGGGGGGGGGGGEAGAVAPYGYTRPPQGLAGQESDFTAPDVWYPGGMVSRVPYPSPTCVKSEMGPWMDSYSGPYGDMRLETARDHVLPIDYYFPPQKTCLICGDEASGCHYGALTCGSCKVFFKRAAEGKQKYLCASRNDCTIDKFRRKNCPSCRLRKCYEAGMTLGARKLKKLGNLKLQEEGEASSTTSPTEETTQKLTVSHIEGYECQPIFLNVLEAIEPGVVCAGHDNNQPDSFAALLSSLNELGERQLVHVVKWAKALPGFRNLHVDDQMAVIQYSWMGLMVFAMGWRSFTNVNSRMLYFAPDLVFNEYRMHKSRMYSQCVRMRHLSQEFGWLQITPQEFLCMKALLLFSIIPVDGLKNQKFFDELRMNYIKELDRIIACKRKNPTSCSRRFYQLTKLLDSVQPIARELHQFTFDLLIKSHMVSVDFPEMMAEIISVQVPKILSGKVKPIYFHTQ
# Procedure, shortened: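 Quantitative HTS of the Tox21 10K library used HEK293 AR-UAS-bla cells stimulated with R1881 alongside compound for 16 h at 37C, followed by beta-lactamase FRET detection (LiveBLAzer B/G, 2 h, RT).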
# [6] = biological target: Androgen receptor (Homo sapiens) (UniProt P10275); experiment: qHTS assay to identify small molecule agonists of the androgen receptor (AR) signaling pathway (AID 743036; active means well fitted activation curve with a large enough effect in the signal ratio in the repeat runs, with a control signal flat, not every such curve was filed as active; inconclusive means weak or mixed curves, or effect the other way; inactive means no such curve, though single readings can be large or run the other way; the % refers to the signal ratio)
# Procedure, shortened: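 Reporter line: GeneBLAzer AR-UAS-bla-GripTite (HEK293). Steps: plate cells, 4 h rest, add compounds, 16 h at 37C, add LiveBLAzer B/G substrate, 2 h at RT, read fluorescence.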
# [7] = biological target: Androgen receptor (Homo sapiens) (UniProt P10275); experiment: qHTS assay to identify small molecule agonists of the androgen receptor (AR) signaling pathway using the MDA cell line (AID 743040; further: nearly all actives have a fitted effect of over 20% in size; further: potency means the concentration at half of the fitted maximal effect)
# Procedure, shortened: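 Cell-based luciferase reporter: MDA-kb2, MMTV promoter (AR + GR response elements). 16 h compound exposure at 37C; ONE-Glo, 30 min RT, luminescence.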
# [8] = qHTS assay to identify small molecule antagonists of the androgen receptor (AR) signaling pathway using the MDA cell line - cell viability counter screen (AID 743041; further: nearly all actives have a fitted effect of over 45% in size; further: potency means the concentration at half of the fitted maximal effect)
# Procedure, shortened: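 In this qHTS counter assay, fluorescence intensity after CellTiter-Fluor addition indicated viability of MDA-kb2 AR-luc cells given compounds and R1881 for 16 h at 37C.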
# [9] = biological target: Androgen receptor (Homo sapiens) (UniProt P10275); experiment: qHTS assay to identify small molecule antagonists of the androgen receptor (AR) signaling pathway using the MDA cell line (AID 743042; further: nearly all actives have a fitted effect of over 55% in size)
# Procedure, shortened: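 MDA-kb2 cells (human breast carcinoma, stably carrying an MMTV-luciferase reporter responsive to AR and GR) were plated at 3,000 cells/well and preincubated 5 hr at 37C, then given compound plus R1881 agonist for 16 h. ONE-Glo luminescence was read.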
# [10] = qHTS assay to identify small molecule antagonists of the thyroid receptor (TR) signaling pathway - cell viability counter screen (AID 743064); further: nearly all actives have a fitted effect of over 50% in size; further: potency means the concentration at half of the fitted maximal effect
# Procedure, shortened: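 Plate GH3.TRE-Luc cells; incubate 4 h at 37 °C; add compound, then T3 to 1 nM final; incubate 23.5 h; add CellTiter-Fluor; incubate 30 min at 37 °C, 5% CO2; read fluorescence.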
# [11] = qHTS assay to identify small molecule antagonists of the thyroid receptor (TR) signaling pathway (AID 743065); further: nearly all actives have a fitted effect of over 55% in size; further: potency means the concentration at half of the fitted maximal effect
# Procedure, shortened: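 GH3.TRE-Luc rat pituitary cells carrying two TR response elements driving luciferase were plated for 4 h, given compound plus 1 nM T3 (final), and incubated 23.5 h at 37 C. ONE-Glo luminescence measured reporter inhibition; CellTiter-Fluor fluorescence tracked cytotoxicity.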
# [12] = test system: thyroid hormone receptor (rat, GH3 cells); experiment: qHTS assay to identify small molecule agonists of the thyroid receptor (TR) signaling pathway (AID 743066; calls by dose curve)
# [13] = biological target: Estrogen receptor (Homo sapiens) (UniProt P03372); experiment: qHTS assay to identify small molecule antagonists of the estrogen receptor alpha (ER-alpha) signaling pathway (AID 743069; active means well fitted curve in the direction sought with a large enough effect in the signal ratio in the repeat runs, not every such curve was filed as active; inconclusive means weak or mixed curves, or effect the other way; inactive means no such curve, though single readings can be large or run the other way; the % refers to the signal ratio; further: potency means the concentration at half of the fitted maximal effect)
# Sequence of Estrogen receptor (Homo sapiens) (P03372 whole entry, looked up): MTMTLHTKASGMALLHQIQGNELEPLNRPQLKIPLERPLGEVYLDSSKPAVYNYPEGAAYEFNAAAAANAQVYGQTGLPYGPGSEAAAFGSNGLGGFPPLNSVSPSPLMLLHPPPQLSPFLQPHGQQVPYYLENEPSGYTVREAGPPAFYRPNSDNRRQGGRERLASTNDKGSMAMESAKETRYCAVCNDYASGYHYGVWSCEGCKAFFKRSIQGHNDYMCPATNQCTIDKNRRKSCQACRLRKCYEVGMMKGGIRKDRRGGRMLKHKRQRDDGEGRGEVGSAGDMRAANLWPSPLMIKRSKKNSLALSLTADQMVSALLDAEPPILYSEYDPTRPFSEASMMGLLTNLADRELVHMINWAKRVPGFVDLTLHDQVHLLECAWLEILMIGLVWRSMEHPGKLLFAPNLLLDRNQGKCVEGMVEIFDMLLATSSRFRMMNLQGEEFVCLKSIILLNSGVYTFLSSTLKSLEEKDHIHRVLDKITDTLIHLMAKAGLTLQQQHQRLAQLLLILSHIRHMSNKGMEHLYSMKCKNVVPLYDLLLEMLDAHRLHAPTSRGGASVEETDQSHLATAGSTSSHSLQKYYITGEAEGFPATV
# Procedure, shortened: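 A 17beta-estradiol challenge was applied right after compound transfer to ER-alpha-UAS-bla HEK293 cells previously kept in charcoal-stripped serum. Plates stood 18 hr at 37C and 5% CO2; fluorescence was read following 2 hr FRET substrate loading at room temperature.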
# [14] = qHTS assay to identify small molecule antagonists of the estrogen receptor alpha (ER-alpha) signaling pathway - cell viability counter screen (AID 743074; calls by dose curve;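 further: HEK293 cells carrying ER-alpha-UAS-bla reporter stimulated with 17beta-estradiol; nearly all actives have a fitted effect of over 45% in size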)
# [15] = biological target: Estrogen receptor (Homo sapiens) (UniProt P03372); experiment: qHTS assay to identify small molecule agonists of the estrogen receptor alpha (ER-alpha) signaling pathway (AID 743075; calls by dose curve;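 further: HEK293 GripTite cells with ER-alpha and UAS-driven beta-lactamase reporter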; further: potency means the concentration at half of the fitted maximal effect)
# [16] = biological target: Estrogen receptor (Homo sapiens) (UniProt P03372); experiment: qHTS assay to identify small molecule agonists of the estrogen receptor alpha (ER-alpha) signaling pathway using the BG1 cell line (AID 743079); further: nearly all actives have a fitted effect of over 20% in size; further: potency means the concentration at half of the fitted maximal effect
# [17] = qHTS assay to identify small molecule antagonists of the estrogen receptor alpha (ER-alpha) signaling pathway using the BG1 cell line (AID 743080; calls by dose curve;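 further: BG1 cells stimulated with 17beta-estradiol alongside compound; series mostly up to about 70 µM; nearly all actives have a fitted effect of over 25% in size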)
# Procedure, shortened: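 BG1Luc4E2, endogenous ER-alpha, 4xERE-luc; 5 d charcoal-stripped FBS, phenol red free; 24 h plating; cpd + 17beta-estradiol 21.5 h, 37 C/5% CO2; CellTiter-Fluor viability 30 min, then ONE-Glo luciferase 30 min RT.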
# [18] = qHTS assay to identify small molecule antagonists of the estrogen receptor alpha (ER-alpha) signaling pathway using the BG1 cell line - cell viability counter screen (AID 743081);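 further: compound given together with 17beta-estradiol as the ER stimulus; nearly all actives have a fitted effect of over 45% in size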; further: potency means the concentration at half of the fitted maximal effect
# [19] = biological target: Aromatase (Homo sapiens) (UniProt P11511); experiment: qHTS assay to identify aromatase inhibitors (AID 743083); further: nearly all actives have a fitted effect of over 55% in size; further: potency means the concentration at half of the fitted maximal effect
# Sequence of Aromatase (Homo sapiens) (P11511 whole entry, looked up): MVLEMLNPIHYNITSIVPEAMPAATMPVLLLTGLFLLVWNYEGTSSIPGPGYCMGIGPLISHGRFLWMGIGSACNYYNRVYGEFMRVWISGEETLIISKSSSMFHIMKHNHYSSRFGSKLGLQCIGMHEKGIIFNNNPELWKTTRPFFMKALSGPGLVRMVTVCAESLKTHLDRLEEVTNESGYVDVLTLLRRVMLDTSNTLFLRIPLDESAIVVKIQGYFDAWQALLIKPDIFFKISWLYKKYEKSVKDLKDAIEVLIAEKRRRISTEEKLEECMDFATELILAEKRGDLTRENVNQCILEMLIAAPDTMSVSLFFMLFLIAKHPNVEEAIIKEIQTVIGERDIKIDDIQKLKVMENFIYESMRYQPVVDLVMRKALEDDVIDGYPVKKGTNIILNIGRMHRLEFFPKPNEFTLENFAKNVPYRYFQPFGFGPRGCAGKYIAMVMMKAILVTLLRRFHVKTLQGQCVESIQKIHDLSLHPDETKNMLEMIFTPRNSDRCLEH
# [20] = qHTS assay for identifying genotoxic compounds that show differential cytotoxicity against isogenic chicken DT40 cell lines with known DNA damage response pathways - wild type cell line (AID 743012); further: nearly all actives have a fitted effect of over 60% in size; further: potency means the concentration at half of the fitted maximal effect
# Procedure, shortened: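 Luminescent ATP viability signal (CellTiter-Glo, 30 min RT) recorded after wild type DT40 cells were incubated with compounds for 40 h at 37 C/5% CO2.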
Compound,Potency [1],Potency [2],Potency [3],outcome [4],outcome [5],outcome [6],Potency [7],Potency [8],outcome [9],Potency [10],Potency [11],Potency [12],Potency [13],Potency [14],Potency [15],Potency [16],Potency [17],Potency [18],Potency [19],Potency [20]
CCCCC(CC)COC(=O)/C=C/c1ccc(OC)cc1 (configuration not stated),inactive,inactive,inactive,inactive,inactive,inactive,inactive,inactive,inactive,inactive,inactive,inactive,inactive,inactive,inactive,inactive,inactive,inactive,inactive,
O=C(O)c1cc(N=Nc2ccc(S(=O)(=O)Nc3ccccn3)cc2)ccc1O,inactive,inactive,inactive,inactive,,,,,,,,,,inactive,,,,34.5 µM (active),inactive,inactive
CC(=O)OCC(COC(C)=O)OC(C)=O,inactive,inactive,inactive,inactive,,,,inactive,,inactive,inactive,inactive,,inactive,,,,inactive,inactive,inactive
CC(C)(Oc1ccc(C2CC2(Cl)Cl)cc1)C(=O)O (configuration not stated),inactive,inactive,inactive,inactive,inactive,inactive,inactive,,inactive,inactive,inactive,inactive,inactive,inactive,inactive,inactive,inactive,inactive,inactive,
O=c1cc[nH]c(=S)[nH]1,inactive,inactive,inactive,inactive,,,,,,inactive,inactive,inactive,inactive,inactive,inactive,inactive,inactive,inactive,inactive,inactive
O=C1CN(/N=C/c2ccc([N+](=O)[O-])o2)C(=O)N1,inactive,54.3 µM (active) and 68.6 µM (active),60.9 µM (active),,,,,,,60.9 µM (active) and 68.6 µM (active),inactive,inactive,49 µM [inconclusive] (active),inactive,2.39 µM [inconclusive] (active) and inactive,531 nM (active) and inactive,inactive,43.1 µM (active),26.6 µM (active) and 43.1 µM (active),60.9 µM (active)
Oc1ccc(/C=C/c2cc(O)cc(O)c2)cc1,inactive,7.17 µM (active) and 15.5 µM (active) and 21.7 µM (active),9.02 µM (active) and 27.6 µM (active) and 30.6 µM (active),inactive,,,6.92 µM (active) and 2.73 µM (active),,inactive,inactive and 27.6 µM (active) and 27.3 µM (active),,inactive,,inactive,6.44 µM [inconclusive] (active) and 8.8 nM [inconclusive] (active) and 19.5 µM [inconclusive] (active),7.17 µM (active) and 15.5 µM (active) and 9.69 µM (active),,inactive,,
CC(O)CO (configuration not stated),inactive,inactive,inactive and 61.1 µM (active),inactive,,,,inactive,,inactive,inactive,inactive,inactive,inactive,inactive,inactive,inactive,inactive,inactive,inactive
O=C(O)c1[nH]n(-c2ccc(S(=O)(=O)O)cc2)c(=O)c1N=Nc1ccc(S(=O)(=O)O)cc1,inactive,inactive,inactive,inactive,,,,15 µM (active) and 61.3 µM (active) and 57.1 µM (active),,54.6 µM (active) and 50.9 µM (active),inactive,inactive,inactive,inactive,inactive,inactive,inactive,inactive and 54.6 µM (active) and 64.1 µM (active),inactive,
C1N2CN3CN1CN(C2)C3,inactive,inactive,inactive,inactive,inactive,inactive,inactive,inactive,inactive,inactive,inactive,inactive,,inactive,,,,inactive,inactive,inactive
CCCN(CCC)S(=O)(=O)c1ccc(C(=O)O)cc1,inactive,inactive,inactive,inactive,inactive,inactive,,,inactive,inactive,inactive,inactive,,inactive,,,,inactive,inactive,
O=C(O)c1cccc([N+](=O)[O-])c1,inactive,inactive,inactive,inactive,,,,inactive,,inactive,inactive,inactive,,inactive,,,,inactive,inactive,inactive
CCCC(CCC)C(=O)O,inactive,inactive,inactive,inactive,,,,inactive,,inactive,inactive,inactive,inactive,inactive,inactive,inactive,inactive,inactive,inactive,
O=C(c1ccccc1)C(O)c1ccccc1 (configuration not stated),inactive,inactive,inactive,inactive,,,,,,inactive,inactive,inactive,,inactive,,,,inactive,inactive,inactive
CC(C)[C@@H]1CC[C@@H](C)C[C@H]1O,inactive,inactive,inactive,inactive,inactive,inactive,inactive,,inactive,inactive,inactive,inactive,,inactive,,,,inactive,inactive,
Cc1ccc(C)c(OCCCC(C)(C)C(=O)O)c1,inactive,inactive,inactive,inactive,inactive,inactive,inactive,,inactive,inactive,inactive,inactive,inactive,inactive,inactive,inactive,inactive,inactive,inactive,inactive
Cc1noc(NS(=O)(=O)c2ccc(N)cc2)c1C,inactive,inactive,inactive,inactive,,,,inactive,,inactive,inactive,inactive,inactive,inactive,inactive,29.8 µM (active) and inactive,inactive,inactive,inactive,

Compound,Potency [1],Potency [2],Potency [3],outcome [4],outcome [5],outcome [6],Potency [7],Potency [8],outcome [9],Potency [10],Potency [11],Potency [12],Potency [13],Potency [14],Potency [15],Potency [16],Potency [17],Potency [18],Potency [19],Potency [20]
Cc1cc(=O)n(-c2ccccc2)n1C,inactive,inactive,inactive,inactive,inactive,inactive,inactive,,inactive,inactive,inactive,inactive,inactive,inactive,inactive,inactive,inactive,inactive,inactive,inactive
NC(=O)c1ccccc1O,inactive,inactive,inactive,inactive,,,,,,inactive,inactive,inactive,inactive,inactive,inactive,inactive,inactive,inactive,inactive,inactive
O=c1ccc2ccccc2o1,inactive,inactive,inactive,inactive,,,,inactive,,inactive,inactive,inactive,inactive,inactive,inactive,18.8 µM (active) and inactive,inactive,inactive,inactive,inactive
NC(N)=NC(=O)c1nc(Cl)c(N)nc1N,inactive,inactive,inactive,inactive,,,,inactive,,inactive,21.1 µM (active) and 54.8 µM (active),inactive,inactive,inactive,inactive,inactive,inactive,inactive,inactive,
O=C(O)CCCCCCCC(=O)O,inactive,inactive,inactive,inactive,,,,,,inactive,inactive,inactive,,inactive,,,,inactive,inactive,inactive
O=C1NC(=O)c2ccccc21,inactive,inactive,inactive,inactive,,,,inactive,,inactive,inactive,inactive,,inactive,,,,inactive,inactive,inactive
CCCCC1C(=O)N(c2ccccc2)N(c2ccccc2)C1=O,inactive,inactive,inactive,inactive,,,,,,inactive,inactive,inactive,inactive,inactive,inactive,inactive,inactive,inactive,inactive,inactive
CC(O)CN(CCN(CC(C)O)CC(C)O)CC(C)O (configuration not stated),inactive,inactive,inactive,inactive,,,,,,inactive,,,,inactive,,,,inactive,inactive,inactive
CCCC(O)C(CC)CO (configuration not stated),inactive,inactive,inactive,inactive,,,,inactive,,inactive,inactive,inactive,inactive,inactive,inactive,inactive,inactive,inactive,inactive,inactive
CC(=O)Nc1nnc(S(N)(=O)=O)s1,inactive,inactive,inactive,inactive,,,,inactive,,inactive,inactive,inactive,inactive,inactive,inactive,inactive,inactive,inactive,inactive,inactive
OCCc1ccccc1,inactive,inactive,inactive,inactive,,,,,,inactive,inactive,inactive,,inactive,,,,inactive,inactive,inactive
O=S(=O)(O)NC1CCCCC1,inactive,inactive,inactive,inactive,,,,inactive,,inactive,inactive,inactive,,inactive,,,,inactive,inactive,inactive
O=C(C1CCCCC1)N1CC(=O)N2CCc3ccccc3C2C1 (configuration not stated),inactive,inactive,inactive,inactive,,,,inactive,,inactive,inactive,inactive,,inactive,,,,inactive,inactive,inactive
CC(O)C(=O)O (configuration not stated),inactive,inactive,inactive,inactive,,,,inactive,,inactive,inactive,inactive,inactive,inactive,inactive,inactive,inactive,inactive,inactive,
Cc1cc(=O)[nH]c(=S)[nH]1,inactive,inactive,inactive,inactive,,,,inactive,,inactive,inactive,inactive,inactive,inactive,inactive,inactive,inactive,inactive,inactive,
Cc1ccc(O)cc1,inactive,inactive,inactive,inactive,inactive,inactive,inactive,,inactive,inactive,inactive,inactive,,inactive,,,,inactive,inactive,
